Shown are actives, neighbours in structure and some others; about 3.5% of the full set was active somewhere.
Vc quorum ag: quorum light induction in luxS cqsA deficient V. cholerae | AID 588436 | actives 0.16% (n = 350,000) | V. cholerae BH1578 lux reporter, luminescence, 6 h | activation, % at 18.7 µM; in the data active = activation mostly above about 9.7%, no sharp cut-off; inconclusive = no clear call, values can overlap the other calls; inactive = mostly below about 3.7%
BoNT A protease: blocks Botulinum neurotoxin A light chain protease; multiplex microsphere protease substrate cleavage, flow cytometry; inhibition, % at 10 µM; actives 0.17% (n = 360,000); AID 588499; note: plate controls were buffer without enzyme for full effect and enzyme alone for no effect
BoNT-F LC inh: blocks Botulinum neurotoxin F light chain protease; Multiplex microsphere protease cleavage assay, flow cytometry; inhibition, % at 10 µM; actives 0.22% (n = 360,000); in the data active = inhibition above about 35%, passing the limit was not always enough; inconclusive = no clear call, values can overlap the other calls; note: plate controls were buffer without enzyme for full effect and enzyme alone for no effect
Bead autofluor: compound fluorescence in toxin protease inhibitor counterscreen; compound autofluorescence counterscreen, microsphere flow cytometry; active compounds read high; actives 3.1% (n = 360,000); AID 624483; fluorescence intensity (test concentration not listed); in the data active = fluorescence intensity above about 16000; inconclusive = no clear call, values can overlap the other calls
Anthrax LF inh2: anthrax lethal factor protease inhibition. P15917. multiplex microsphere protease cleavage assay, LF. inhibition, % at 10 µM. actives 0.12% (n = 360,000); note: plate controls were buffer without enzyme for full effect and enzyme alone for no effect
Starred values were filed as active, the others as inactive; i = inactive; ? = inconclusive; nt = not tested or not shown. Cut-off read from the data, not from the text of the source, unless noted: active = inhibition above about 30%; inconclusive = no clear call, values can overlap the other calls; inactive = below that.

SMILES	Vc quorum ag	BoNT A protease	BoNT-F LC inh	Bead autofluor	Anthrax LF inh2
CSc1ccccc1C(=O)NCc1ccccc1C	i	-0.7	-1.2	4455	-4.5
COc1ccc(NC(=O)CSc2nc3ccccc3c(=O)n2CCNC(C)=O)cc1	-0.3	-5.5	-16.5	12758	-14.1
O=C(Nc1ccn(Cc2ccccc2F)n1)c1ccc(COc2cc(Cl)ccc2Cl)o1	1.0	-0.8	-17.3	11595	-6.7
CCCSc1cc(=O)n(-c2ccccc2)nc1C(=O)OCC	i	0.3	-1.5	22530*	3.0
O=C(NCc1ccc(-c2nc3ccccc3s2)cc1)c1ccc(Br)o1	-0.2	-0.7	3.0	2495	-2.1
CN(C)/C=N/c1ncc(C(=O)c2ccc3ccccc3c2)s1	1.7	1.3	2.2	23850*	4.4
COc1ccc(N(CC(=O)Nc2ccc(OC)c(Cl)c2)S(=O)(=O)c2c(C)noc2C)cc1	-3.0	2.4	2.2	20070*	-11.1
CCCCNC(=O)COC(=O)c1c2c(nc3ccccc13)/C(=C\c1cccs1)CC2	nt	14.9	8.1	3435	15.0
CC1CCc2[nH]nc(C(=O)O)c2C1 (configuration not stated)	i	1.7	2.6	20725*	-8.3
COCCNC(=O)c1ccc2c(=O)n(Cc3ccco3)c(SCC(=O)NC3CCCC3)nc2c1	3.8	0.8	3.7	21828*	-9.1
CCN1CCN(CC(=O)c2c(C)n(C)c3ccc(OC)cc23)CC1	18.3	0.7	2.8	?	3.7
CC(C)Cc1cc(C(=O)NCc2cccnc2)no1	-0.2	0.4	10.1	5597	-10.0
O=C(Nc1ccc(-n2nncc2-c2ccco2)cc1)c1cccc(F)c1	-0.9	-1.0	-15.2	12002	-4.8
N[C@@H](Cc1c[nH]c2ccccc12)c1nnc(SCc2ccccc2F)o1	i	1.2	-3.9	22370*	-0.7
CC(C)NC(=O)Nc1ccc2c(c1)C(=O)N([C@H](C)CO)C[C@H](C)[C@@H](CN(C)S(C)(=O)=O)O2	-1.4	-1.6	-10.5	3183	-8.1
C(=NC12CN3CN(CN(C3)C1)C2)c1cccnc1	-2.1	1.1	-2.9	2993	-0.7
CCOc1ccccc1-n1c(COc2ccc(C)cc2)nnc1SCC(N)=O	-0.2	0.8	0.5	22748*	-2.2
CCOCCc1nnc(NC(=O)C(CC)c2ccccc2)s1 (configuration not stated)	-0.1	-0.5	-4.6	16622*	-0.1
O=C(O)c1nc(N2CCCC2)ncc1Cl	-0.2	6.9	9.5	19947*	-8.4
Cc1cc(NC(=O)c2nn3cccnc3c2Cl)no1	i	-3.9	-5.7	21821*	-2.0
Oc1ccccc1C1=Nc2ncnn2C(c2ccccc2)C1 (configuration not stated)	-2.0	-0.9	-3.6	16346*	-10.0
COC(=O)C1=CN(C(C)C)C=C(C(=O)OC)C1c1cccc(OC)c1	i	-0.1	3.0	3262	-1.5
O=C(/C=C/c1ccc(Cl)cc1)NCc1cccs1	-0.3	-0.2	3.8	1934	0.1
O=C(c1cnn2c(-c3ccccc3)cc(-c3ccccc3)nc12)N1CCN(Cc2ccccc2)CC1	-0.1	1.5	2.9	4577	1.4
COC(=O)[C@H](CCSC)NC(=O)NCc1ccccc1F	1.8	1.0	-1.7	22106*	1.1
SMILES	Vc quorum ag	BoNT A protease	BoNT-F LC inh	Bead autofluor	Anthrax LF inh2
O=C(CC1C(=O)NCCN1C(=O)Nc1ccccc1)Nc1ccc2c(c1)OCCO2 (configuration not stated)	i	-0.5	-5.2	16409*	-3.1
CCCCN1CNC(=S)N(c2ccccc2OCC)C1	-0.2	1.0	10.8	7728	-2.5
COc1ccc(N/C=C2\CCOC2=O)cc1	-4.1	-0.1	0.4	16257*	-1.5
COc1cc(/C=N/n2cnnc2)ccc1OCc1ccccc1	-0.3	-0.1	0.8	4181	-5.3
COCCN1C(=O)N[C@@H](c2cccc(F)c2)C(C(=O)OC)=C1C	i	0.1	5.8	4177	6.5
Cc1cccn2cc(-c3ccc(S(=O)(=O)N4CCOCC4)cc3)nc12	i	0.1	-0.9	23299*	0.6
O=C(Cc1csc(N2CCOCC2)n1)N/N=C/c1ccc(O)c(O)c1O	-0.3	-2.0	-16.0	4253	-10.6
CC1Cc2ccccc2N1CC(=O)NC(=O)NCc1ccco1 (configuration not stated)	i	15.5	-9.8	17928*	11.1
COc1ccc(Cn2ccnc2)cc1[N+](=O)[O-]	-0.2	-0.6	-5.5	2583	0.0
